Assay results published in PubChem BioAssay (NCI).
The panel holds about 79,000 compounds, 15% with a hit somewhere; the sample as a whole holds those more often. A number with no mark means an inactive call. The source made the active and inactive calls. Cut-off read from the data, not from the text of the source: active = growth inhibition above about 70%; inactive = the rest.

Tests used:
[1] = NCI Yeast Anticancer Drug Screen. Data for the rad52 strain (AID 147);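 note: 0% = growth of vehicle-treated control cultures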; conditions: S. cerevisiae rad52 mutant growth inhibition, hits give high values
Summary of the method: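 Read-out: growth inhibition versus vehicle-treated controls. Cells were a DNA repair-deficient yeast strain treated with compounds.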

[2] = NCI Yeast Anticancer Drug Screen. Data for the wt1 strain (AID 149);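 note: 0% = growth of vehicle-treated wt1 cultures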; conditions: S. cerevisiae wt1 strain (SPY 50644) growth inhibition, hits give high values
Summary of the method: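 Readout: yeast growth inhibition, normalised to vehicle controls, in the wt1 strain exposed to test compounds.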

[3] = NCI Yeast Anticancer Drug Screen. Data for the rad50EPP+ strain (AID 151);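 note: 0% = growth of vehicle-treated control cultures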; conditions: S. cerevisiae rad50 mutant strain, hits give high values
Summary of the method: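 Growth inhibition read against vehicle controls in rad50EPP+ yeast, a strain altered in DNA damage repair, after compound exposure.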

[4] = NCI Yeast Anticancer Drug Screen. Data for the mgt1 strain (AID 153); conditions: S. cerevisiae mgt1 mutant growth inhibition, hits give high values
Summary of the method: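 mgt1 yeast grown with test compound; read-out is growth inhibition versus vehicle-treated cultures.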

[5] = NCI Yeast Anticancer Drug Screen. Data for the rad50 strain (AID 155);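 note: 0% = growth of vehicle-only cultures of the same strain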; conditions: S. cerevisiae rad50 strain growth inhibition, hits give high values
Summary of the method: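 Compounds were tested on a yeast strain with an engineered DNA damage repair alteration; the reported value is growth inhibition normalised to vehicle treatment.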

[6] = NCI Yeast Anticancer Drug Screen. Data for the mec2-1 strain (AID 157); conditions: S. cerevisiae mec2-1 strain, hits give high values
Summary of the method: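 Yeast mec2-1 mutant treated with compound. Readout: growth inhibition vs vehicle controls.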

[7] = NCI Yeast Anticancer Drug Screen. Data for the rad14 strain (AID 159);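 note: 0% = growth of vehicle-treated control cultures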; conditions: S. cerevisiae rad14 strain growth inhibition, hits give high values
Summary of the method: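 Compound-treated yeast with a defined DNA-repair lesion; growth inhibition normalised to vehicle-treated cultures.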

[8] = NCI Yeast Anticancer Drug Screen. Data for the sgs1 mgt1 strain (AID 161);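 note: 0% = growth of cultures given vehicle only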; conditions: S. cerevisiae sgs1 mgt1 strain, hits give high values
Summary of the method: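 Read-out: growth inhibition vs vehicle controls. Cells: mutant yeast strain deficient in DNA damage repair.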

[9] = NCI Yeast Anticancer Drug Screen. Data for the CLN2oe strain (AID 163);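 note: 0% = growth of vehicle-only control cultures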; conditions: S. cerevisiae CLN2oe strain, hits give high values
Summary of the method: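 Read-out: yeast growth inhibition, expressed relative to vehicle-only controls. The strain bears an engineered cell-cycle alteration.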

[10] = NCI Yeast Anticancer Drug Screen. Data for the cln2 rad14 strain (AID 165);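 note: 0% = growth equal to vehicle treated cultures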; conditions: S. cerevisiae cln2 rad14 strain, hits give high values
Summary of the method: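 cln2 rad14 yeast strain; compound exposure; growth inhibition read vs vehicle controls.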

[11] = NCI Yeast Anticancer Drug Screen. Data for the bub3 strain (AID 167); conditions: S. cerevisiae bub3 mutant strain, hits give high values
Summary of the method: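 Growth of a checkpoint-deficient yeast mutant is measured after compound exposure. Values represent inhibition relative to vehicle.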

[12] = NCI Yeast Anticancer Drug Screen. Data for the wt2 strain (AID 169);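 note: 0% = growth of vehicle-treated yeast cultures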; conditions: S. cerevisiae wt2 strain growth inhibition, hits give high values
Summary of the method: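 Read-out: growth inhibition versus vehicle-treated control cultures after compound exposure of the yeast strain.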

[13] = NCI Yeast Anticancer Drug Screen. Data for the sgs1 strain (AID 173);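 note: 0% = growth of vehicle-only control cultures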; conditions: S. cerevisiae sgs1 mutant, hits give high values
Summary of the method: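 Read-out: yeast growth inhibition relative to vehicle controls, following compound exposure of a strain with a defined DNA repair/cell cycle alteration.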

[14] = NCI Yeast Anticancer Drug Screen. Data for the mlh1 rad18 strain (AID 175); conditions: S. cerevisiae mlh1 rad18 strain growth inhibition, hits give high values
Summary of the method: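 Yeast w/ defined DNA-repair lesions; compound exposure; growth vs vehicle controls → % inhibition.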

[15] = NCI Yeast Anticancer Drug Screen. Data for the rad18 strain (AID 177); conditions: S. cerevisiae rad18 mutant growth inhibition, hits give high values
Summary of the method: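 Readout: growth inhibition vs vehicle controls. Cells: genetically altered yeast strain, DNA repair defect.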

[16] = at 5.0 µM (retest, dose inferred, filed as 0.5)
[17] = at 50.0 µM (retest, dose inferred, filed as 5.0)

COc1cc(OC)c(CSCC(NC(=O)OCC2c3ccccc3-c3ccccc32)C(=O)O)c(OC)c1 (stereo not drawn)
growth inhibition ([1]; at 1.2 µM): 0% | growth inhibition ([1]; at 3.7 µM): 5% | growth inhibition ([1]; at 11.0 µM): 48% | growth inhibition ([1]; at 33.0 µM): 97% (active) | growth inhibition ([1]; at 100.0 µM): 98% (active) | growth inhibition ([2]; at 1.2 µM): 1% | growth inhibition ([2]; at 3.7 µM): 9% | growth inhibition ([2]; at 11.0 µM): 55% | growth inhibition ([2]; at 33.0 µM): 96% (active) | growth inhibition ([2]; at 100.0 µM): 99% (active) | growth inhibition ([3]; at 1.2 µM): -2% | growth inhibition ([3]; at 3.7 µM): -2% | growth inhibition ([3]; at 11.0 µM): -1% | growth inhibition ([3]; at 33.0 µM): 0% | growth inhibition ([3]; at 100.0 µM): -3% | growth inhibition ([4]; at 1.2 µM): -2% | growth inhibition ([4]; at 3.7 µM): 8% | growth inhibition ([4]; at 11.0 µM): 52% | growth inhibition ([4]; at 33.0 µM): 97% (active) | growth inhibition ([4]; at 100.0 µM): 98% (active) | growth inhibition ([5]; at 1.2 µM): -6% | growth inhibition ([5]; at 3.7 µM): -9% | growth inhibition [5, 16]: 15% | growth inhibition ([5]; at 11.0 µM): 43% | growth inhibition ([5]; at 33.0 µM): 94% (active) | growth inhibition [5, 17]: 99% (active) | growth inhibition ([5]; at 50.0 µM): 98.6% (active) | growth inhibition ([5]; at 100.0 µM): 98% (active) | growth inhibition ([6]; at 1.2 µM): 2% | growth inhibition ([6]; at 3.7 µM): 11% | growth inhibition [6, 16]: 12% | growth inhibition ([6]; at 11.0 µM): 55% | growth inhibition ([6]; at 33.0 µM): 96% (active) | growth inhibition [6, 17]: 99% (active) | growth inhibition ([6]; at 50.0 µM): 99.2% (active) | growth inhibition ([6]; at 100.0 µM): 98% (active) | growth inhibition ([7]; at 1.2 µM): -2% | growth inhibition ([7]; at 3.7 µM): 10% | growth inhibition ([7]; at 11.0 µM): 68% | growth inhibition ([7]; at 33.0 µM): 96% (active) | growth inhibition ([7]; at 100.0 µM): 99% (active) | growth inhibition [8, 16]: -4% | growth inhibition [8, 17]: 98% (active) | growth inhibition ([8]; at 50.0 µM): 99% (active) | growth inhibition ([9]; at 1.2 µM): 0% | growth inhibition ([9]; at 3.7 µM): 13% | growth inhibition ([9]; at 11.0 µM): 68% | growth inhibition ([9]; at 33.0 µM): 99% (active) | growth inhibition ([9]; at 100.0 µM): 98% (active) | growth inhibition [10, 16]: 52% | growth inhibition [10, 17]: 99% (active) | growth inhibition ([10]; at 50.0 µM): 98.4% (active) | growth inhibition ([11]; at 1.2 µM): 0% | growth inhibition ([11]; at 3.7 µM): 10% | growth inhibition [11, 16]: 3% | growth inhibition ([11]; at 11.0 µM): 61% | growth inhibition ([11]; at 33.0 µM): 95% (active) | growth inhibition [11, 17]: 99% (active) | growth inhibition ([11]; at 50.0 µM): 99.2% (active) | growth inhibition ([11]; at 100.0 µM): 98% (active) | growth inhibition ([12]; at 1.2 µM): -1% | growth inhibition ([12]; at 3.7 µM): 6% | growth inhibition ([12]; at 11.0 µM): 58% | growth inhibition ([12]; at 33.0 µM): 98% (active) | growth inhibition ([12]; at 100.0 µM): 98% (active) | growth inhibition ([13]; at 1.2 µM): 1% | growth inhibition ([13]; at 3.7 µM): 9% | growth inhibition ([13]; at 11.0 µM): 45% | growth inhibition ([13]; at 33.0 µM): 95% (active) | growth inhibition ([13]; at 100.0 µM): 98% (active) | growth inhibition [14, 16]: 5% | growth inhibition [14, 17]: 99% (active) | growth inhibition ([14]; at 50.0 µM): 98.4% (active) | growth inhibition ([15]; at 1.2 µM): 0% | growth inhibition ([15]; at 3.7 µM): 8% | growth inhibition ([15]; at 11.0 µM): 36% | growth inhibition ([15]; at 33.0 µM): 96% (active) | growth inhibition ([15]; at 100.0 µM): 97% (active)
